# Among all 25,000 compounds or so, about 970 (3.9%) were called active. About 8% were inconclusive and are not listed. No rule for the calls is given here. The list comes from a sample in which actives are over-represented; it also holds similar structures and randomly drawn compounds.
# Legend:
# Experiment in all cases: Primary Screen for Target Class Profiling of Small Molecule Inhibitors of Methyltransferases
# [1] = molecular target: Catechol O-methyltransferase (Homo sapiens) (UniProt P21964); conditions: purified enzyme, MTase-Glo SAH luminescence; activity change, negative = inhibition: at 40 µM, stronger effect = lower value; outcome: 40 uM
# Source text: (§1) PI: Matthew D. Hall Ph.D. and Quinlin M. Hanson Ph.D.
# (§2) National Center for Advancing Translational Sciences (NCATS)
# (§3) National Institute of Health (NIH), Rockville, MD
# (§4) Target class profiling (TCP) is a chemical biology approach amenable to investigating understudied biological targets. TCP is achieved by developing a generalizable assay platform and applying it to screen a curated set of compound libraries against representative members of a target class. Small molecule methyltransferases (SMMTase) are a subclass of methyltransferase that act on metabolites to modulate signaling pathways, metabolize xenobiotics, or balance the available methyl pool. We screened four curated libraries totaling 27,574 unique compounds against the SMMTases nicotinamide N-methyltransferase (NNMT), phenylethanolamine N-methyltransferase (PNMT), histamine N-methyltransferase (HNMT), glycine N-methyltransferase (GNMT), catechol O-methyltransferase (COMT), and guanidinoacetate N-methyltransferase (GAMT). The data generated by this TCP can be leveraged for informed tool molecule development. For example, in the associated publication we identified a chemotype of HNMT-selective inhibitors. Additionally, we identified a putative SMMTase-selective inhibitor with potential as a tool molecule for studying broader methyltransferase biology.
# (§5) High-through put screening assays were developed at the National Center for Advancing Translational Science (NCATS) for the enzymes NNMT, PNMT, HNMT, GNMT, COMT, and GAMT. Enzymatic activity was measured as a function of SAM cofactor conversion using the MTase Glo kit (Promega) for all enzymes. All assays were performed in 1536-well format with substrates and SAM concentrations at KM values. Enzyme concentration and assay timing were optimized for 10-20% SAM conversion. Initial screening of 27,574 compounds was done as single-point assays using the highest compound concentration (40 uM). […] These compounds were replated in 11-point dose response and assayed against NNMT, PNMT, HNMT, GNMT, COMT, GAMT, and a counter-assay. The IC50 and efficacy (maximal response) values were determined for each dose-response curve. These values are also accounted for in the area under the curve (AUC) values.
# (§6) PROTOCOL TABLE (as described by Inglese J, Shamu CE and Guy RK. 2007)
# (§7) SEQUENCE No. (e.g., 1, 2, 3, etc.); […] (e.g., Cells, Incubation, Reagent, etc.); VALUE; DESCRIPTION.
# (§8) 1; Reagent; 2 uL; SMMTase Enzyme (2x) in reaction buffer, columns 1- 48.
# (§9) 2; Reagent; 1 uL; SAM (4x) in reaction buffer, columns 1-48.
# (§10) 3; Controls; 23 nL; DMSO in column 4; sinefungin in DMSO (0 uM - 40 uM) in 7-point 1:2 dilution series (n = 2) in column 2.
# (§11) 4; Compounds; 23 nL; Columns 5-48.
# (§12) 5; Reagent; 1 uL; Substrate (4x) in reaction buffer, columns 2-48.
# (§13) 6; Time; 20-30 min; Incubation.
# (§14) 7; Reagent; 1 uL; MTase-Glo reagent (5X), columns 1-48.
# (§15) 8; Time; 30 min; Incubation.
# (§16) 9; Reagent; 5 uL; MTase-Glo Detection reagent, columns 1-48.
# (§17) 10; Time; 30 min; Incubation, luminescence evolution.
# (§18) 11; Detection; Luminescence; ViewLux uHTS Microplate Imager (PerkinElmer).
# (§19) NOTES (numbers refer to Sequence numbers above)
# (§20) 1, 2, 5. White Medium Binding Greiner 1536-well plates (Cat #789175-F, Greiner Bio-One, Monroe, NC); Reaction buffer: 50 mM Tris, pH 8.0, 3 mM MgCl2, 1 mM EDTA, 50 mM NaCl, 1 mM DTT, and 0.1 mg/mL BSA. Evaporation was prevented by covering assay plates with metal lids containing holes to allow gas diffusion.
# (§21) 1. Six SMMTase were profiled: HNMT, GNMT, PNMT, COMT, NNMT, GAMT
# (§22) 5. The corresponding substrate was used for each enzyme: HNMT - 5.3 uM Histamine; GNMT - >500 uM Glycine; PNMT - 16.2 uM Norephinephrine; COMT - 13.7 uM Norephinephrine; NNMT - 3.8 uM Nicotinamide; GAMT - 2.5 uM Guanidinoacetate.6, 8, 10. Room temperature
# (§23) 6. Final reaction conditions: 10 nM COMT, 5 uM SAM, 15 uM norepinephrine, 50 mM Tris, pH 8.0, 3 mM MgCl2, 1 mM EDTA, 50 mM NaCl, 1 mM DTT, and 0.1 mg/mL BSA; refer to tables 2 and S1 for specific timing.
# 8. […]
# [2] = molecular target: Glycine N-methyltransferase (Homo sapiens) (UniProt Q14749); conditions: purified enzyme, MTase-Glo SAH luminescence; measured here: GNMT inhibition; at 40 µM; stronger effect = lower value
# Source text: as §1, §2, §3, §4, §5, §6, §7, §8, §9, §10, §11, §12, §13, §14, §15, §16, §17, §18, §19, §20, §21, §22, §23
# 8. […]
# [3] = molecular target: Guanidinoacetate N-methyltransferase (Homo sapiens) (UniProt Q14353); conditions: purified enzyme, MTase-Glo SAH luminescence; measured here: GAMT inhibition; at 40 µM; stronger effect = lower value
# Source text: as §1, §2, §3, §4, §5, §6, §7, §8, §9, §10, §11, §12, §13, §14, §15, §16, §17, §18, §19, §20, §21, §22, §23
# 8. […]
# [4] = molecular target: Histamine N-methyltransferase (Homo sapiens) (UniProt P50135); conditions: purified enzyme, MTase-Glo SAH luminescence; measured here: HNMT inhibition; at 40 µM; stronger effect = lower value
# Source text: as §1, §2, §3, §4, §5, §6, §7, §8, §9, §10, §11, §12, §13, §14, §15, §16, §17, §18, §19, §20, §21, §22, §23
# 8. […]
# [5] = molecular target: Nicotinamide N-methyltransferase (Homo sapiens) (UniProt P40261); conditions: purified enzyme, MTase-Glo SAH luminescence; measured here: NNMT inhibition; at 40 µM; stronger effect = lower value
# Source text: as §1, §2, §3, §4, §5, §6, §7, §8, §9, §10, §11, §12, §13, §14, §15, §16, §17, §18, §19, §20, §21, §22, §23
# 8. […]
# [6] = molecular target: Phenylethanolamine N-methyltransferase (Homo sapiens) (UniProt P11086); conditions: purified enzyme, MTase-Glo SAH luminescence; measured here: PNMT inhibition; at 40 µM; stronger effect = lower value
# Source text: as §1, §2, §3, §4, §5, §6, §7, §8, §9, §10, §11, §12, §13, §14, §15, §16, §17, §18, §19, §20, §21, §22, §23
# 8. […]
# % is scaled to controls: 0 for no effect and ±100 for the full control effect.
# Sequence of Histamine N-methyltransferase (Homo sapiens) (P50135 whole entry, looked up): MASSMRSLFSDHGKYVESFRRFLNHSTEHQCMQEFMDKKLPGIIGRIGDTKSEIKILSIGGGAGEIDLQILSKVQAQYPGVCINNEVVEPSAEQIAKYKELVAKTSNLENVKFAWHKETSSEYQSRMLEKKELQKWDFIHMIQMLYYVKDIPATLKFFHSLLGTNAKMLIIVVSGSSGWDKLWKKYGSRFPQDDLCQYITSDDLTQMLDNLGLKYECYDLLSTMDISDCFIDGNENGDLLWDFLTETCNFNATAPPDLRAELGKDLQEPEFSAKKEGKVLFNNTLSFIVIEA
# Sequence of Nicotinamide N-methyltransferase (Homo sapiens) (P40261 whole entry, looked up): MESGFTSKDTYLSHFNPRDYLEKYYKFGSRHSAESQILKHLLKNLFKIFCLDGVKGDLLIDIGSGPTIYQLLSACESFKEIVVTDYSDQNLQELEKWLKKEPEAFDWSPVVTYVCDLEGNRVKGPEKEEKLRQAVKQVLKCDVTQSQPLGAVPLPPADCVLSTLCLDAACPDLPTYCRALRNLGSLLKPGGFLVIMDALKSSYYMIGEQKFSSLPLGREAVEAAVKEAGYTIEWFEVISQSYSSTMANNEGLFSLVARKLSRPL
# Sequence of Catechol O-methyltransferase (Homo sapiens) (P21964 whole entry, looked up): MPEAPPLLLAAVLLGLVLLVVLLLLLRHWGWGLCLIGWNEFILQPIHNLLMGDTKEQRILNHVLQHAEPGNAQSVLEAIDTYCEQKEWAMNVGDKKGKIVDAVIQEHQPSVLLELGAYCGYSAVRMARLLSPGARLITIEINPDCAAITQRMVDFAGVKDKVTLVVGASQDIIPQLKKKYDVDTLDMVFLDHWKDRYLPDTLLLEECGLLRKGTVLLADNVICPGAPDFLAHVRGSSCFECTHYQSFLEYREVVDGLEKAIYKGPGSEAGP
# Sequence of Glycine N-methyltransferase (Homo sapiens) (Q14749 whole entry, looked up): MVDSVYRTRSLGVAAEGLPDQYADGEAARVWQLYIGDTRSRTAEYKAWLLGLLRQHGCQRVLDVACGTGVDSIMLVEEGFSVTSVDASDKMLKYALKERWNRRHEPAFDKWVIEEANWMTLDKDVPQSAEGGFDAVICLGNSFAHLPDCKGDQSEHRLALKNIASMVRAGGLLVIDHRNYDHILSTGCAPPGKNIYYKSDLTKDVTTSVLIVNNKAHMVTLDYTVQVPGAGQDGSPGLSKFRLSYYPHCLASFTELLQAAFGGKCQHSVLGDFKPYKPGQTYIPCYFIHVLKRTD
# Sequence of Phenylethanolamine N-methyltransferase (Homo sapiens) (P11086 whole entry, looked up): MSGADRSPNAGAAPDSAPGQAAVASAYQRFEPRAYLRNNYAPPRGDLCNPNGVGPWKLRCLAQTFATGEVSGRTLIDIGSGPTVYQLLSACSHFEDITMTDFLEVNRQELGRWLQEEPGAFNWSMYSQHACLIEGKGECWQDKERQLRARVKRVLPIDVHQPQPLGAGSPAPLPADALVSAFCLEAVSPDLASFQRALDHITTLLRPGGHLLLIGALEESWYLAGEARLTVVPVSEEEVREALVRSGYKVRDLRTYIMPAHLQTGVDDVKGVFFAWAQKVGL
Compound,"activity change, negative = inhibition [1]","activity change, negative = inhibition [2] [%]","activity change, negative = inhibition [3] [%]","activity change, negative = inhibition [4] [%]","activity change, negative = inhibition [5] [%]","activity change, negative = inhibition [6] [%]"
COC(=O)c1ncn2c1C(=O)N(Cc1ccc(OC)cc1)C(C)(C(=O)NCc1ccccc1)C2 (configuration not stated),-12.8% (inactive),-10.1,-0.727,-7.43,-6.98,-9.09
Cc1cc2c(F)c(Oc3ncnn4cc(OCC(C)O)c(C)c34)ccc2[nH]1 (configuration not stated),3.68% (inactive),3.84,9.85,8.7,-17.3,-3.09
COc1ccc(S(=O)(=O)N2CCCCC2c2n[nH]c(C)n2)cc1 (configuration not stated),12.4% (inactive),15.6,2.87,11.2,10.1,11.2
COC(=O)CCc1cc2ccoc2c(OC)c1O[C@@H]1O[C@H](CO)[C@@H](O)[C@H](O)[C@H]1O,2.02% (inactive),2.54,4.92,10.2,-6.92,6.11
Cc1ccc(NC(=O)Cn2nc3n(C(C)C)c(=O)c4ccc(C(=O)NC5CCCCC5)cc4n3c2=O)cc1,2.74% (inactive),4.18,4.48,8.87,1.86,2.8
NS(=O)(=O)c1ccc(F)c(C(=O)NCc2noc(-c3ccco3)n2)c1,-11.2% (inactive),-7.86,-7.24,-3.67,-12,-1.94
CC1CCN(S(=O)(=O)c2ccc3c(ccn3CCC(=O)N3CCN(c4ccccn4)CC3)c2)CC1,-2.75% (inactive),-6.24,-4.09,-2.6,-7.95,-2.86
CCCNC(=O)Cn1ccc2cc(S(=O)(=O)N3CCCCC3)ccc21,4.84% (inactive),9.68,1.89,7.8,9.14,4.01
Cc1cc(C(=O)N2CCCCCC2CN2CCC(C)CC2)nn1C (configuration not stated),-10.6% (inactive),0.743,0.856,0.525,-2.25,-1.05
CCOC(=O)c1cc2n(n1)CC(C)(C(=O)NC1CCCC1)N(c1ccc(C)cc1)C2=O (configuration not stated),2.4% (inactive),-0.39,4.54,3.6,-0.074,2.88
Cc1ccccc1CN1C(=O)c2cc(-c3cccs3)nn2CC1(C)C(=O)NC1CCCCC1 (configuration not stated),0.113% (inactive),-0.305,0,0.259,3.22,-1.18
Nc1ccc2c3c(cccc13)C(=O)NC2=O,-69.4% (active),-41.1,-13,-8.7,-18.3,-8.01
CC(C)CCN1CC2(CCCN(C(=O)c3ccn(C)c(=O)c3)C2)CCC1=O (configuration not stated),-31.2% (active),-57.8,-45.1,-13.3,-17.7,-27
CCC(C)N1Cc2cc(NC(=O)c3ccc([N+](=O)[O-])cc3)ccc2OCC1=O (configuration not stated),-3.17% (inactive),-7.2,-10.5,-3.63,-19.6,-7.68
COc1ccc(CN2C(=O)c3ccc(-c4ccco4)n3CC2(C)C(=O)NC2CCCCCC2)cc1 (configuration not stated),-2.99% (inactive),-14.7,0.968,-7.66,-8.88,-4.52
COc1ccc(CCN2C(=O)c3ccc(-c4ccco4)n3CC2(C)C(=O)NCc2ccc(Cl)cc2)cc1OC (configuration not stated),0.852% (inactive),-6.96,1.72,2.32,-28.2,-1.05
CC(=O)c1ccc2c(c1)[C@H](NC(=O)c1ccc(F)c(Cl)c1)[C@H](O)C(C)(C)O2,-7.4% (inactive),-1.85,-7.24,-2.99,-18.7,-13.1
Cc1ccc(OCCC2CCN(C(=O)Cn3cnc4c3c(=O)n(C)c(=O)n4C)C2)cc1 (configuration not stated),-5.48% (inactive),-7.34,-5.09,-2.32,-21,-7.16
CCCc1sc(NC(=O)C[C@H]2NC(=O)c3ccccc3NC2=O)nc1C(=O)OC,-0.596% (active),-52,0.55,-1.11,-24.7,-7.16
CCCn1c(=O)c2ccc(C(=O)NC3CCCC3)cc2n2c(=O)n(Cc3ccc(F)cc3Cl)nc12,-1.77% (inactive),-1.81,-0.898,5.95,-5.65,-1.78
CCC(C)C(=O)OC1C(C)C2(O)C(C=C(CO)CC3(O)C(=O)C(C)=CC32)C2C(C)(C)C12OC(=O)C(C)C (configuration not stated),-2.75% (inactive),-4.22,-5.2,-3.1,-15.7,-0.901
COc1ccc(C(=O)N2CCN(C(=O)N3CC4CC(C3)[C@H]3CCCC(=O)N3C4)CC2)c(OC)n1 (some centres not stated),1.98% (inactive),-0.248,0.955,0.52,-3.64,0.052
CC(C)(C)c1ccc(C(=O)Nc2cc(Cl)c(Br)cc2C(=O)O)cc1,-7.23% (active),-49.9,-17.8,-39.8,-69,-27.1
C=Cc1ccc(Cn2nc3n(CC(C)C)c(=O)c4ccc(C(=O)NC(C)CC)cc4n3c2=O)cc1 (configuration not stated),2.79% (inactive),4.48,0,10.7,-0.533,5.38
Cn1nccc1C(=O)NC1CCCN(c2cc(N3CCCC3)ncn2)C1 (configuration not stated),-8.51% (inactive),-8.51,-10.5,-21.6,-17.7,-11.9
CCOCCCN1C(=O)c2cc3ccccc3n2CC1(C)C(=O)NCCC(C)C (configuration not stated),4% (inactive),6.59,4.89,8.93,10.6,0.52
Cc1cccc(NC(=O)CSc2nnc3n(CC(C)C)c(=O)c4ccc(C(=O)NC(C)C)cc4n23)c1,2.32% (inactive),0.335,4.37,4.71,-3.04,1.77

# From PubChem BioAssay AID1745853 (National Center for Advancing Translational Sciences (NCATS), 2022)
